Laboratory results published in PubChem BioAssay (EPA / NIEHS).
The source made the active and inactive calls. How the source made its calls: active means hit-call score of the fitted dose curve at least 0.9, where 1 is the maximum; inactive means score below 0.9.

assay: APR_HepG2_CellCycleArrest_24hr: Apredica 24-hour HepG2 Assay for Cell Cycle Arrest (AID 2282905); settings: imaging, actives raise or lower the signal;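 further: cell cycle arrest scored as ratio of 2N to 4N nuclear DNA content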
Method: APR_HepG2_24hr is a cell-based, multiplexed-readout assay that uses HepG2, a human liver cell line, with measurements taken at 24 hours after chemical dosing in a 384-well plate.APR_HepG2_CellCycleArrest_24hr is one of 10 assay component(s) measured or calculated from the APR_HepG2_24hr assay. It is designed to make measurements of cell phenotype, a form of morphology reporter, as detected with fluorescence intensity signals by HCS Fluorescent Imaging technology.Data from the assay component APR_HepG2_CellCycleArrest_24hr was analyzed into 1 assay endpoint. This assay endpoint, APR_HepG2_CellCycleArrest_24hr, was analyzed with bidirectional fitting relative to DMSO as the negative control and baseline of activity. Using a type of morphology reporter, measures of all nuclear dna for gain or loss-of-signal activity can be used to understand the signaling at the pathway-level as they relate to the gene . Furthermore, this assay endpoint can be referred to as a primary readout, because this assay has produced multiple assay endpoints where this one serves a signaling function. To generalize the intended target to other relatable targets, this assay endpoint is annotated to the cell cycle intended target family, where the subfamily is arrest.
Cells were treated with dimethyl sulfoxide (DMSO) as a solvent control at a final concentration of 0.5% v/v or with compounds in DMSO with a resulting final DMSO concentration of 0.5% v/v. Compound treatment was done at concentrations of 0.39, 0.78, 1.56, 3.12, 6.24, 12.5, 25, 50, 100, and 200 uM in duplicate on each plate. Cells were treated with compounds for 1, 24, or 72 hr. Carbonyl […] m-chloro-phenylhydrazone (CCCP) and taxol were used as positive controls for mitochondrial function and cytoskeletal stability, respectively; DMSO served as the negative control for this experiment. Cells were fixed by the direct addition of 50 uL formaldehyde in Hank's Balanced Salt Solution (HBSS) to a final concentration of 3.7%. After incubation in the fixation medium for 30 min at room temperature (293-298 K), cells were rinsed twice with HBSS and treated with cell permeabilization buffer (16 uL of 0.5% Triton X-100) for 10 min at room temperature (293-298 K) before labeling. For mitochondrial membrane potential and mitochondrial measurements, pre-fixed cells were incubated with 50 uL of MitoTracker Red CMXRos (Invitrogen) at a concentration of 250 nM for 30 min before fixation. In the remaining cases, post-fixed cells were labeled by incubation with a multiplexed mixture of primary antibodies in HBSS for 60 min at room temperature (293-298 K) to detect immunoreactivity of c-Jun (1:500), phospho-histone H3 (1:100), phospho-histone H2A.x (1:200), p53 (1:400), alpha-tubulin (1:200) and Hoechst 33342 (2 ug/mL). Cells were labeled for multiplexed imaging on two separate plates: a) Hoechst 33342, MitoTracker Red, phospho-histone H3, and alpha-tubulin, and b) Hoechst 33342, phospho-histone H2A.x, and c-Jun. A final rinse with HBSS (50 uL) was performed before analysis. The primary and secondary antibodies for the proteins were phospho-histone H3 (rabbit anti-phospho-histone H3 and FITC-donkey anti-rabbit IgG), phospho-histone H2A.x (mouse anti-phospho-histone H2A.x and FITC-donkey anti-mouse IgG), c-Jun (rabbit anti-phospho-c-Jun and Cy3-donkey anti-rabbit IgG), p53 (sheep anti-p53 and Cy5-donkey anti-sheep IgG), alpha-tubulin (mouse anti-alpha-tubulin and Cy5-donkey anti-mouse IgG). These antibodies are available as the CellCiphr HepG2 assay kit (Millipore).Digital images of each well were captured using a Cellomics ArrayScan VTI (Thermo Scientific Cellomics) (0.8 NA objective, 0.63x optical coupler, and XF-93 filter set) at 20x magnification. The images were acquired using the autofocus feature of the ArrayScan instrument, which entails the following steps. First, the camera focuses on channel 1 (Hoechst 33342), where nuclei are identified. Second, a Z offset of 1 um is used for capturing mitochondria (MitoTracker Red). […]

Row | Structure (SMILES) | outcome | AC50
1 | Nc1ccc(Cc2ccc(N)cc2)cc1 | inactive | 
2 | O=[N+]([O-])C(Br)(CO)CO |  | 116 µM (active)
3 | COC(=O)Nc1nc2ccccc2[nH]1 |  | 15.4 µM (active)
4 | O=C1CCCO1 | inactive | 
5 | Clc1ccccc1Cl | inactive | 
6 | N#CC(Br)(Br)C(N)=O | inactive | 
7 | COP(=S)(OC)SCN1C(=O)c2ccccc2C1=O | inactive | 
8 | CC(C)(C)OOC(=O)c1ccccc1 | inactive | 
9 | O=C(Oc1ccc(Br)cc1)N1CCN2CCC1CC2 | inactive | 
10 | O=[N+]([O-])c1ccc(Oc2ccc(Cl)cc2Cl)cc1 | inactive | 
11 | CC(C)N(Cc1ccccc1)C(=O)C(C)(C)C | inactive | 
12 | Nc1ccc(Oc2ccc(N)cc2)cc1 | inactive | 
13 | O=C(O)C1C2CCC(O2)C1C(=O)O (stereo not given) | inactive | 
14 | O=P(OCCCl)(OCCCl)OCCCl | inactive | 
15 | CCCCCOC(=O)c1ccccc1C(=O)OCCCCC | inactive | 
16 | c1ccc(N=Nc2ccccc2)cc1 |  | 63.1 µM (active)
17 | C[N+](C)(C)CC1CO1 (stereo not given) |  | 81.2 µM (active)
18 | ClC1=C(Cl)C2(Cl)C3C(Cl)C=CC3C1(Cl)C2(Cl)Cl (stereo not given) |  | 40.9 µM (active)
19 | Clc1ccc(Cl)c(Cl)c1 | inactive | 
20 | CN(C)[C@@H]1C(=O)C(C(N)=O)=C(O)[C@@]2(O)C(=O)C3=C(O)c4c(O)cccc4[C@@](C)(O)[C@H]3C[C@@H]12 | inactive | 

Row | Structure (SMILES) | outcome | AC50
21 | c1ccc(C2CO2)cc1 (stereo not given) | inactive | 
22 | CCCCCCCCOC(=O)c1ccc(C(=O)OCCCCCCCC)c(C(=O)OCCCCCCCC)c1 | inactive | 
23 | Nc1ccc(N=Nc2ccccc2)cc1 |  | 75.5 µM (active)
24 | CNC(=O)Oc1cccc2c1OC(C)(C)C2 | inactive | 
25 | CC(C)(C)OOC(C)(C)CCC(C)(C)OOC(C)(C)C | inactive | 
26 | Cc1cccc(N)c1N | inactive | 
27 | Cc1cc(N=Nc2ccccc2C)ccc1N |  | 100 µM (active)
28 | C1=Cc2cccc3cccc1c23 | inactive | 
29 | Cc1ccc(N)c(N)c1 | inactive | 
30 | Nc1ccc([N+](=O)[O-])cc1 | inactive | 
31 | CN(C)c1ccc(C(=O)c2ccc(N(C)C)cc2)cc1 |  | 4.79 µM (active)
32 | CCCCCCCCCCCCCN1CC(C)OC(C)C1 (stereo not given) | inactive | 
33 | [As]#[In] | inactive | 
34 | CCCSC(=O)N(CCC)CCC | inactive | 
35 | CN(C)C(=O)Nc1ccc(Cl)cc1 | inactive | 
36 | CCCCOC(=O)c1ccccc1C(=O)OCc1ccccc1 | inactive | 
37 | COC(=O)c1ccccc1N | inactive | 
38 | Oc1ccccc1Cl | inactive | 
39 | ClC1=C(Cl)[C@]2(Cl)[C@H]3[C@H]([C@@H]4C=C[C@H]3C4)[C@@]1(Cl)C2(Cl)Cl | inactive | 
40 | C=CCc1ccc2c(c1)OCO2 | inactive | 
